Data on 32 molecules can be found in the supplement of paper PMC12632987.

The assay deals with T1, FBXL12, Q9NXK8.
T1 chain: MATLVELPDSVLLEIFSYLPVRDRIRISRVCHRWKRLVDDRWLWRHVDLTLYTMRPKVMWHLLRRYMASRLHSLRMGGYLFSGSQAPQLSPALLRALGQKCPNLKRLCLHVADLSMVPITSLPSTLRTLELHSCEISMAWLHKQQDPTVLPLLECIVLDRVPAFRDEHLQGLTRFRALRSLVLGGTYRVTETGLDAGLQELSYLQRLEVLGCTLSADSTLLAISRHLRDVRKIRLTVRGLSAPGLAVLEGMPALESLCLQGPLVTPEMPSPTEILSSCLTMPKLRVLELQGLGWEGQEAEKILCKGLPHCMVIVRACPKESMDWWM
The assay is described as follows: median log2 fold change of GCK-ALFA target abundance (FLAG IP / Myc IP barcode read proportion) (log2 ratio); each designed protein is fused to an ALFA-tag nanobody in HEK293 cells to bring the named protein to FLAG-tagged glucokinase (GCK); Myc marks an untargeted standard; higher = target protein stabilised (more abundant). Particulars: target protein: 3xFLAG-MCP-GCK-ALFA reporter; HEK293 landing pad (RPLP). How it is done:
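LABEL-seq trans screen in HEK293 landing-pad cells. Each de novo designed 100-aa effector handle, binding the indicated effector (E3 ligase, DUB or autophagy protein), is fused to a constant NbALFA target handle and induced with 2 ug/mL doxycycline. A FLAG-MCP-GCK-ALFA target and a Myc-MCP standard reporter were transfected, and after 48 h circRNA barcodes were recovered by anti-FLAG and anti-Myc IP and sequenced. The value is the median across barcodes (at least 3 per design) of log2(FLAG/Myc read-proportion ratio), with the two transfection replicates pooled. Negative values mean degradation and positive values mean stabilisation of the target.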

B1: FBXL12_hotspot_9_112 (protein)
chain: MTVILGVYAETEEELRRKLERALEYAEAALEAGWEVHIVVGAATPELAEAARRLLEEELGERVAELRARGAVIRVEETFEAARARREEIREEIERRAEEE
With B1, the “median log2 fold change” value is -0.276.

B2: FBXL12_hotspot_9_119 (protein)
chain: KVLVIYERIENPEDVEPAIERAIEYARAAAEAGWKVIVVFSAANPEIAEHTRRLLETRFGEEVAELEARGARIVVRDNEEEAEETKERLLREALEEEDRE
Consider B2, for which the “median log2 fold change” value was 0.0418.

B3: FBXL12_hotspot_9_121 (protein)
chain: RIVVIRQFIESEEEVGPTVRRAVAYARAAADAGWRVIIVISAASPEVAEAARRVLEEELGEEVAELRARGARIVVTSSREEAERKKAELLEAALAEEDAA
With B3, the “median log2 fold change” value is -0.228.

B4: FBXL12_hotspot_127_8 (protein)
chain: SDIEVRVSVPTYQSYRYAVAILLEMLKIDVKNGGKNVEKLLEQLKALMEDAAKHLPKEDVLELLDEAIKSLKELKKESPEHKELFDKAIKYLEKLRKEVE
For the molecule B4, the “median log2 fold change” value is -0.133.

B5: FBXL12_hotspot_109_7 (protein)
chain: MTVIVGGLATRPEHAERTARYVLTITRGLLAAGHRVRVVLAGTEESREILEAAAAELRALGAEVTLVVAETPEEARALYEERLAEAEEELDEEEEEEEEE
For B5, the “median log2 fold change” value came to 0.117.

B6: FBXL12_hotspot_9_105 (protein)
chain: KHIIVVASAATKEAFLNSSRTALEIAIGLAKAGHKVTVILSYDDPEKFEEWRAALEEELKELLEEAKELGIKIHYAPSPEEKERILEEVLEEHDEEEEEE
As to B6, the “median log2 fold change” value is 0.136.

B7: FBXL12_hotspot_9_125 (protein)
chain: RHVIISVTARTEEELREKIDRALDYAEAAAAAGWKVHLIVSGLSPELLAAAKELLATEHAERVAALKAAGAEIHLKETVEEGEALKAEILAEIEEEAERE
On to B7, for which the “median log2 fold change” value came out at 0.23.

B8: FBXL12_hotspot_9_110 (protein)
chain: SSILVIAHVTTRETADTTLATARAVTTGLAAHHDRVDVLIVVSDPEHADEMAALAEATAAELEAEHPNVRAEVVRAPDEAAGRAAIEAREAEFLAAAAEE
As for B8, the “median log2 fold change” value was -0.0129.

B9: FBXL12_hotspot_9_117 (protein)
chain: KTVIIGVVAATPEAARSTLAVAREIARGLAEAGIKVHVIMAASSEETREEVLAIFREAGAEIQAELADKGVKVRVAETMEEYERLKAEVLEEIDREEEEE
As for B9, the “median log2 fold change” value was 0.0889.

B10: FBXL12_hotspot_9_107 (protein)
chain: KTVLVTAYFEKEETVETTLKYAMEIALGLAEAGHKVRVLIGAKNEEILKKAKEILETKLKETVERLKELGVEIIFVSSEEEYEKKKKELLEEMEKEEEEA
Regarding B10, the “median log2 fold change” value was found to be 0.196.

B11: FBXL12_hotspot_9_108 (protein)
chain: MLRILVATVSSLETAGPTIETAAAIARGLVAAGHRVRVIFISANAETGEEMLALARERLGALAAEEGRVTVVLRLAENEEEAEEIKEELLEEALEEVDRA
As for B11, the “median log2 fold change” value was -0.0498.

B12: FBXL12_hotspot_9_115 (protein)
chain: RTILVVASANTVERVRSTLETALKISIGLAEAGHKVILLIAAATEEVLEKAKELLETELKPLVEKLKELGVEVKEPVLYEEAEPLKEEILEEIDEEEEEE
Turning to B12, the “median log2 fold change” value came to 0.00902.

B13: FBXL12_hotspot_95_100 (protein)
chain: RRVVVVVFRHLVTPESAETVRQGVARFKAIVEGLRAAGVEVVAVLVLSYEDEESRALAEELKAEAAPLLDYAHLAPTREAAEAAYAELKARALAEADRLE
For B13, the “median log2 fold change” value is -0.315.

B14: FBXL12_hotspot_9_123 (protein)
chain: MIVVIRENVKREEDIEPALRRAVAYAEAAAEAGWRVILVFSASSEELKEKAKEILETKLGERVARLKARGARIVVTATEEEAERKKRELLEEALREEDEA
Regarding B14, the “median log2 fold change” value was -0.0307.

B15: FBXL12_hotspot_9_104 (protein)
chain: KHIVIVASASTREAFLNSARTALEIAIGLAKAGHKVTVILHHTRPETAEEARAAVKKELAELIEEAKELGIEIRFAATEEELERLLEEALREADEEEERE
For B15, the “median log2 fold change” value came out at 0.00127.

B16: FBXL12_hotspot_9_118 (protein)
chain: RVLVISEYVRSEAEVEPAIARALAYARAAADAGWRVIVVISAASPAIAAHARRLLATRYGEEVAELRARGARIVVRDSRAAAEAEKARLLAEALAAEDAA
B16: the “median log2 fold change” value was -0.563.

B17: FBXL12_hotspot_9_103 (protein)
chain: MTVLVVGRATTPESVRTTVRTAVEIAEGLVAAGHEVVLILYAADPEVAEVLRRTVEEEFGERVAALRAAGARVVVAPDLEAGERAKREALEEIERREEEE
In the case of B17, the “median log2 fold change” value came out at 0.0779.

B18: FBXL12_hotspot_9_106 (protein)
chain: MTILVTAYFEEESTIETTLKYALEIALGLAKAGHKVKVLIGAANEELLKKAKEILETKLKEIVEELKKLGVEIILVDSKEEYEKKKEELLKEAEEEEKEA
On to B18, for which the “median log2 fold change” value is -0.24.

B19: FBXL12_hotspot_82_98 (protein)
chain: MISIIGLVNRPPETAVESLRNTAETMIAIVEGARAAGVEVERAVLVVRADPETRAVAEELRPRLEAAGIEVHLKETSEEALATKEAILEEIERRWEEEEE
As for B19, the “median log2 fold change” value is 0.108.

B20: FBXL12_hotspot_134_9 (protein)
chain: RTVVVIVSANGVSDAQARAAVDRAETIIAGLRAAGHRVLFVLVLSLADAAVGDALVARARAAAAAHGAEVVAAENVPAADFEAVLAAARARALARLDELE
For B20, the “median log2 fold change” value came out at 0.11.

B21: FBXL12_hotspot_82_99 (protein)
chain: SIAIIGLVNRPPETAVASLRNTADTIITLVEGAREAGVEVVRAVLVVHADPETRAEAERLRPRLEAAGVEVHLEATSAAADARAEAIRAAIEARFAAEDA
As for B21, the “median log2 fold change” value is 0.0901.

B22: FBXL12_hotspot_9_111 (protein)
chain: SSILVVAHVTTAETADSTLETAEAVTRGLAEHHDEVKVLIVVTDPENADEMAAKAEAVAERLEAEHPNVTATVVRAPDEAAGRAAIEAAEAAFLAEADAA
As for B22, the “median log2 fold change” value was 0.154.

B23: FBXL12_hotspot_9_124 (protein)
chain: MHVIISQYAETEEEARRQIERALEYAKAAAEAGWKVTVIFSASTEELKEFIEELLETEYAEEVAELKAKGVEIHVVETEEEAERLKEEILEEIEEEAEEE
In the case of B23, the “median log2 fold change” value was -0.161.

B24: FBXL12_hotspot_81_97 (protein)
chain: KELDIVLSQQVQPGDTVEQVRAGLQYQVDLVEAAKAAGVKIRSITVRFSIDTSAFSPEEIEAILAAVEEARARIEALAKEAGAKLIDESAAAIAAVRAAL
In the case of B24, the “median log2 fold change” value was 0.149.

B25: FBXL12_hotspot_9_114 (protein)
chain: RVLVLSFFAETREEAERELARMEEWARAALAAGWDVLIVVAAATEEVAAHARELLARMEAALRAAYPDRRVRVAVALTREAAAAAKAALLAELLAEADAA
On to B25, for which the “median log2 fold change” value was -0.157.

B26: FBXL12_hotspot_9_113 (protein)
chain: RILVLSAFAETKEEAEEKLARIREWARAAAAAGWDVIIVVAASTEEVAEYARRLLEELEAELRAAYPDVRVRVDVRLTREEAEETKARLLAEALEEEDRR
Take B26: the “median log2 fold change” value is -0.106.

B27: FBXL12_hotspot_9_109 (protein)
chain: RTRVVVGVVTSPETADSTLAMLRAVTSGLSRHDDRVHVLIVVQDPANRDALLARAEAVAAELEAEHPNVRVRVVAAPDEEAAEAARAAFLAEVDAEEAAA
In the case of B27, the “median log2 fold change” value was found to be 0.0457.

B28: FBXL12_hotspot_95_101 (protein)
chain: MRRVIILVRQAVTAENIESAIQAIERAAAIARGLRAAGVEVKLIVVAHAPDEETRARIEAAVERHRDVIDEFVLEETEEAMEEKAEELLEEALEEIDEAE
As for B28, the “median log2 fold change” value was -0.00895.

B29: FBXL12_hotspot_9_120 (protein)
chain: RIVVIHEFLESLEDVGPRLTRAVDIAETAADAGWKVILVFSAASPEVAAAARRYLAEELGERVAALEARGAVIRVAESREEAERIKRELLEEALREEDEA
Regarding B29, the “median log2 fold change” value was -0.0369.

B30: FBXL12_hotspot_9_116 (protein)
chain: KTVVVLARALRVETVESTLRTALEIAIGLAKAGVKVHLVIGAADEEVLAKARELLATRLAPLVEEARALGVEVHEPALYEEAEALVEEILEEIDEEEEEE
B30: the “median log2 fold change” value turned out to be 0.0101.

B31: FBXL12_hotspot_9_122 (protein)
chain: RIVVISEFVESPEEVEPVVRRAVEYAEAAAAAGWRVIIVIAAASPEVAEHARRVLEERFGERVARLRAAGARIEVRASREEAERAKRELLEEALAEEDAA
As for B31, the “median log2 fold change” value is 0.0626.

B32: FBXL12_hotspot_95_102 (protein)
chain: QRKVVVVYRHTVTPENLEQALAGLRRAKEIVEGLKAAGVEVYAVVAVSAETEEQRAQLEAEAEKVAKAADYALVEILLGATPEEVEERAEEMLEEVLKKI
Turning to B32, the “median log2 fold change” value came out at 0.243.
